Common to all, as to assay: DAPPL (digital affinity profiling via proximity ligation, sequencing); 10 mM Tris-HCl pH 7.5, 50 mM NaCl, 1 mM DTT, 4% glycerol, room temperature, 30 min; GST-TFs on glutathione beads, 16-mer random dsDNA library, 0.1% formaldehyde crosslink after washing; high values mean tight binding
One assay deals with T1, FEV (Homo sapiens, UniProt Q99581 1-238).
T1 sequence: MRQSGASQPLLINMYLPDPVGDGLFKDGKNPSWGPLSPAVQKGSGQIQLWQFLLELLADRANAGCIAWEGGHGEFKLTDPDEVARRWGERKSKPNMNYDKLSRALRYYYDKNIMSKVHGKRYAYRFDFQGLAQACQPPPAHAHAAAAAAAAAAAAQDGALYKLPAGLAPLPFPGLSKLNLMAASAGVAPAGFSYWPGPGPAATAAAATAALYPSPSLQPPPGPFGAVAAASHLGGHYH
As to conditions: protein: recombinant; tags: N-terminal GST; dsDNA, one strand shown. The method, boiled down: (§1)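 Binding signal is given per hexamer as its read frequency for a factor divided by its frequency in the tag-only sample. GST-fused human transcription factors were expressed in yeast, captured on glutathione beads, barcoded with DNA and pooled with that sample, then incubated with 200 nmole of a 16-mer random double-stranded DNA library in Tris/NaCl/DTT/glycerol buffer for 30 min at room temperature. The pools were then washed, crosslinked, proximity-ligated, amplified by PCR and sequenced on an Illumina NextSeq500.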

For a further assay, the target named is ETV5 (Homo sapiens, UniProt P41161 1-510). To be noted: protein: recombinant; tags: N-terminal GST; dsDNA, one strand shown. The method, boiled down: as §1
Sequence of ETV5 (P41161 whole entry): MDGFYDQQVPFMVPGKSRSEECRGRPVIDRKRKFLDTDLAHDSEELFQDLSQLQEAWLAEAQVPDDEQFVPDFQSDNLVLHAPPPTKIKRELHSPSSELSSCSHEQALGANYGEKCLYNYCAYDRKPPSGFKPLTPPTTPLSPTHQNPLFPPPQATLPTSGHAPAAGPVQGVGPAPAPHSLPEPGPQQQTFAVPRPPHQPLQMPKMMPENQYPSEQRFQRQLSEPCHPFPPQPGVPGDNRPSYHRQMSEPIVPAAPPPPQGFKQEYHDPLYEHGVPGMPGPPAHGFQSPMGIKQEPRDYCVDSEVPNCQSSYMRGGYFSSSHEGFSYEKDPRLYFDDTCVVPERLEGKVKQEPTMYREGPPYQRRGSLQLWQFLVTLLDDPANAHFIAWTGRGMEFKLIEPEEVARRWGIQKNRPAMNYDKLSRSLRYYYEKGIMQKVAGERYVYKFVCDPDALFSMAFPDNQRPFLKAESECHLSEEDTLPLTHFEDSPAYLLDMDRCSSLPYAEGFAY
The target of a further assay is HSF1 (Homo sapiens, UniProt Q00613 1-529). As to conditions: protein: recombinant; tags: N-terminal GST; chain copies: 3; dsDNA, one strand shown. The method in brief:
as §1

The next assay addresses T2, SPIC (Homo sapiens, UniProt Q8N5J4 1-248).
T2 sequence: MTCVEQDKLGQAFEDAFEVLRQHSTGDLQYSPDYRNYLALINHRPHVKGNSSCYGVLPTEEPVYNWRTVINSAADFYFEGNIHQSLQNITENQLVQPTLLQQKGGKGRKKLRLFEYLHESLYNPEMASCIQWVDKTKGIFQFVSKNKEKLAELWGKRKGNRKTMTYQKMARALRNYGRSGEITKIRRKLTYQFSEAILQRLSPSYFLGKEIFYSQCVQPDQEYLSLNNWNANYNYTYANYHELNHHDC
To be noted: protein: recombinant; tags: N-terminal GST; dsDNA, one strand shown. The method in brief:
as §1

The target in the next assay is ELF4 (Homo sapiens, UniProt Q99607 1-663). To be noted: protein: recombinant; tags: N-terminal GST; dsDNA, one strand shown. The method in brief: as §1
Sequence of ELF4 (Q99607 whole entry): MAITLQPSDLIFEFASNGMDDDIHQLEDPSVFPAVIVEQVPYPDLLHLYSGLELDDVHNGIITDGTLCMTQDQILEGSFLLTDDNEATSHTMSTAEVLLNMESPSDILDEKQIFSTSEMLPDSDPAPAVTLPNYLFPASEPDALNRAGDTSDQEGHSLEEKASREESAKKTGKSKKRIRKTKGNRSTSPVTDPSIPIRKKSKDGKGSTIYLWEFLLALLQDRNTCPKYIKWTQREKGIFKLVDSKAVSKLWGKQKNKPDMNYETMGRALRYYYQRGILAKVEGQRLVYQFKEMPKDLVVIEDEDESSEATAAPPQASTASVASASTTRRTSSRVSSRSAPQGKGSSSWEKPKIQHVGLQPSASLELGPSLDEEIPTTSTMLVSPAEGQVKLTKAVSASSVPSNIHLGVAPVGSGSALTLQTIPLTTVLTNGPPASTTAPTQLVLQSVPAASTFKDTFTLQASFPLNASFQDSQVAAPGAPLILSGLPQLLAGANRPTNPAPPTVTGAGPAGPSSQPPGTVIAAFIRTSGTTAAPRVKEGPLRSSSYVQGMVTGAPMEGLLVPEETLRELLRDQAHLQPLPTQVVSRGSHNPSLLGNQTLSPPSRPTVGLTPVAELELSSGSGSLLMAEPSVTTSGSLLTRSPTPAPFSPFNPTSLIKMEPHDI
Another assay addresses T3, ELK4 (Homo sapiens, UniProt P28324-2 1-405).
T3 sequence: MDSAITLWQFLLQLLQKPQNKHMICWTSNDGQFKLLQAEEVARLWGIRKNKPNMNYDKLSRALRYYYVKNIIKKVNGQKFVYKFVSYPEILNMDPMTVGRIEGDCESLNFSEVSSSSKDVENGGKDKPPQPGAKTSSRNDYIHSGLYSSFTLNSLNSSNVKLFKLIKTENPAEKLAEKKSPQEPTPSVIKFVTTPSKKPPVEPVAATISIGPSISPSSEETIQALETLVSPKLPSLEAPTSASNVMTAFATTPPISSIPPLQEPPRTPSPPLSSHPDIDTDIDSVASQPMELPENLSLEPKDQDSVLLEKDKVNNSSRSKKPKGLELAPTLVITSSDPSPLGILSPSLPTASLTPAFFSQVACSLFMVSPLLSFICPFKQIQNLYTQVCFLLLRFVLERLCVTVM
To be noted: protein: recombinant; tags: N-terminal GST; dsDNA, one strand shown. The method, boiled down: as §1

For the next assay, the target named is T4, ETV2 (Homo sapiens, UniProt O00321 1-342).
T4 sequence: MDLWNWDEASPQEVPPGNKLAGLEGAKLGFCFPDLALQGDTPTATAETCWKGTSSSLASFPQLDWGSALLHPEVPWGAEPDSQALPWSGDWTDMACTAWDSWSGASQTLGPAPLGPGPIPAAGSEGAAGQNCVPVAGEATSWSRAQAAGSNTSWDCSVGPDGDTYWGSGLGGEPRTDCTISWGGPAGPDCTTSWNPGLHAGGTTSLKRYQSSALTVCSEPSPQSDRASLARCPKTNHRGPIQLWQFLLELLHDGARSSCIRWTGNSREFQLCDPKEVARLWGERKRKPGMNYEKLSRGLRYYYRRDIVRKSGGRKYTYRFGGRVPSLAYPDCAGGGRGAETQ
As to conditions: protein: recombinant; tags: N-terminal GST; dsDNA, one strand shown. The method in brief:
as §1

A further assay addresses T5, ELF3 (Homo sapiens, UniProt P78545 1-371).
T5 sequence: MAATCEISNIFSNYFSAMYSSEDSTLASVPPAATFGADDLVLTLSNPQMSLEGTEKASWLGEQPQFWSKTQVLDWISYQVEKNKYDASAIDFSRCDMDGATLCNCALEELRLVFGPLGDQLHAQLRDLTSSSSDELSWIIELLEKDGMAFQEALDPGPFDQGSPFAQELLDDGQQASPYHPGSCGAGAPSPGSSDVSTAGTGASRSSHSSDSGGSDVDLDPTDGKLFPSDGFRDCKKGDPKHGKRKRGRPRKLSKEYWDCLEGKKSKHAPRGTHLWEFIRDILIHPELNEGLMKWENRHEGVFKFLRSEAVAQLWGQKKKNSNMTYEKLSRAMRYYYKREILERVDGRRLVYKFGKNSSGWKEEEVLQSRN
As to conditions: protein: recombinant; tags: N-terminal GST; dsDNA, one strand shown. The method in brief: as §1

The next assay concerns the target CRX (Homo sapiens, UniProt O43186 1-299). To be noted: protein: recombinant; tags: N-terminal GST; dsDNA, one strand shown. The method, boiled down: as §1
Another assay has as its target ETV1 (Homo sapiens, UniProt P50549 1-477). As to conditions: protein: recombinant; tags: N-terminal GST; dsDNA, one strand shown. The method, boiled down: as §1
The target of a further assay is T6, ERF (Homo sapiens, UniProt P50548 1-548).
T6 sequence: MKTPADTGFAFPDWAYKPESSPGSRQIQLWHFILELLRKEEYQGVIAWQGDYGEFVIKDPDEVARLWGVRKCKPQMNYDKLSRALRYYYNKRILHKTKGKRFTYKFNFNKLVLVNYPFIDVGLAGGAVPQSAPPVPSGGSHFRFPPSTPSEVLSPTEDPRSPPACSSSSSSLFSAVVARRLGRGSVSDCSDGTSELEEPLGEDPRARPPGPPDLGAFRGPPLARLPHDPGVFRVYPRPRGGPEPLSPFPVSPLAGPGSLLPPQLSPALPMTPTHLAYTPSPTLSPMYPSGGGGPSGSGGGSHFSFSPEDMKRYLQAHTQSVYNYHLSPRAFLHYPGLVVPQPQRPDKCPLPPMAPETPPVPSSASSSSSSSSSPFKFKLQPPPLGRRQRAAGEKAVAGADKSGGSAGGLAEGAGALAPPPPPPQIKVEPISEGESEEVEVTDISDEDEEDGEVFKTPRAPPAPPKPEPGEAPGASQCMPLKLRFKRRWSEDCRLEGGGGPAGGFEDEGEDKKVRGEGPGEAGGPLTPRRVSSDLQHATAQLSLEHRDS
To be noted: protein: recombinant; tags: N-terminal GST; dsDNA, one strand shown. The method in brief: as §1

The next assay addresses T7, ETV3L (Homo sapiens, UniProt Q6ZN32 1-361).
T7 sequence: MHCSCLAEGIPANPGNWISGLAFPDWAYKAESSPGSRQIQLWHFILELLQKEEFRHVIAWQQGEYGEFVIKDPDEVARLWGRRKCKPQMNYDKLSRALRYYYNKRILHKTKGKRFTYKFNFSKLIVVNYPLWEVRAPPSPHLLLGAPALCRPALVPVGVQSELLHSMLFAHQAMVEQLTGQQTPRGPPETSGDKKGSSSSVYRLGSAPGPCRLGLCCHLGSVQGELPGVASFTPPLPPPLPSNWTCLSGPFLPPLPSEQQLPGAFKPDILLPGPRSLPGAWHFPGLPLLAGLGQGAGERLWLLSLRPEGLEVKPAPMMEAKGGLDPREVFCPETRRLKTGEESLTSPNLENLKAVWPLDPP
As to conditions: protein: recombinant; tags: N-terminal GST; dsDNA, one strand shown. The method, boiled down:
as §1

The target in the next assay is T8, ETS2 (Homo sapiens, UniProt P15036 1-469).
T8 sequence: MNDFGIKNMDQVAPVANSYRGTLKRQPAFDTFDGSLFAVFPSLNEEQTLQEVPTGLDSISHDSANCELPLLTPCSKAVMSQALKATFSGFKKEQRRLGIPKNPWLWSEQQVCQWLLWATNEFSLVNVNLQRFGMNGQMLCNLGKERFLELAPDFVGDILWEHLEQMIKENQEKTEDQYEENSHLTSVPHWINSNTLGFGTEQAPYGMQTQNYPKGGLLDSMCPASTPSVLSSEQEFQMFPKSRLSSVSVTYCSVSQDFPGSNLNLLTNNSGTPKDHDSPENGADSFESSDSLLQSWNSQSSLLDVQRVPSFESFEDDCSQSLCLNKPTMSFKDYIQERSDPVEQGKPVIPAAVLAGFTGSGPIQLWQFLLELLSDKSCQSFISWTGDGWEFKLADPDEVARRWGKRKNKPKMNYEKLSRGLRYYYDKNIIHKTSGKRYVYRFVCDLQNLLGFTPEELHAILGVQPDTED
As to conditions: protein: recombinant; tags: N-terminal GST; dsDNA, one strand shown. The method, boiled down: as §1

The target of another assay is T9, SPDEF (Homo sapiens, UniProt O95238 1-335).
T9 sequence: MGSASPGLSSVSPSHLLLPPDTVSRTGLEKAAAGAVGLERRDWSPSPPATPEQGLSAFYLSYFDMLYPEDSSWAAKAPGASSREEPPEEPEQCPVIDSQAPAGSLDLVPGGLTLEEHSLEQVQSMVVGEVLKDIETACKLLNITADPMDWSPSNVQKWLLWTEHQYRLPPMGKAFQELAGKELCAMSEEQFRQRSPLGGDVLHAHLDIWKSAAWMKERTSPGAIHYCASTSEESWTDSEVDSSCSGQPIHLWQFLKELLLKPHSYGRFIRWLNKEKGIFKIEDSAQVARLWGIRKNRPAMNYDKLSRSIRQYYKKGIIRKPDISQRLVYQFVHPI
To be noted: protein: recombinant; tags: N-terminal GST; dsDNA, one strand shown. The method, boiled down:
as §1

The target in a further assay is T10, ETV7 (Homo sapiens, UniProt Q9Y603 1-341).
T10 sequence: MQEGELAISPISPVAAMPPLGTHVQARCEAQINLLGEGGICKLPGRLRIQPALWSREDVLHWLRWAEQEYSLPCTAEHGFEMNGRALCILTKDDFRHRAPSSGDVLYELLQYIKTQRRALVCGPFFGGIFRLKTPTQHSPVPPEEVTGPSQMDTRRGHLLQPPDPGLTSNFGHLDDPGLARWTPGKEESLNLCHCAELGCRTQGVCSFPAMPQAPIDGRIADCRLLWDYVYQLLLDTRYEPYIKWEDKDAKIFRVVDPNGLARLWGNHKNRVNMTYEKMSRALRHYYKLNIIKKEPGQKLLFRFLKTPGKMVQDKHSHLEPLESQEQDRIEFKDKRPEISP
As to conditions: protein: recombinant; tags: N-terminal GST; dsDNA, one strand shown. The method in brief: as §1

Another assay deals with T11, ELF5 (Homo sapiens, UniProt Q9UKW6-2 1-255).
T11 sequence: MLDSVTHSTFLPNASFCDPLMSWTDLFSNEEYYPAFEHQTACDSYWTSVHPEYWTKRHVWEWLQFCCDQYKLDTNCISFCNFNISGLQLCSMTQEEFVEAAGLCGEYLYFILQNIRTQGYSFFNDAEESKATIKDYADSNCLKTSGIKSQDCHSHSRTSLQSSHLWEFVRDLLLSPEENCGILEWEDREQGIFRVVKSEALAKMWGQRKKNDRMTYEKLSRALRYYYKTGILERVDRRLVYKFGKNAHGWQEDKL
As to conditions: protein: recombinant; tags: N-terminal GST; dsDNA, one strand shown. The method, boiled down:
as §1

The target in another assay is T12, ETV3 (Homo sapiens, UniProt P41162-2 1-143).
T12 sequence: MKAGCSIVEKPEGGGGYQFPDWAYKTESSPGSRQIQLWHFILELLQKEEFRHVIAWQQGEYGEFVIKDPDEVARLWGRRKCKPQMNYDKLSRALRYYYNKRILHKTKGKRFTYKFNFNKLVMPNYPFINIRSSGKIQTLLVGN
To be noted: protein: recombinant; tags: N-terminal GST; dsDNA, one strand shown. The method in brief:
as §1

The target of the next assay is ETV6 (Homo sapiens, UniProt P41212 1-452). To be noted: protein: recombinant; tags: N-terminal GST; dsDNA, one strand shown. The method, boiled down:
as §1

Sequence of ETV6 (P41212 whole entry): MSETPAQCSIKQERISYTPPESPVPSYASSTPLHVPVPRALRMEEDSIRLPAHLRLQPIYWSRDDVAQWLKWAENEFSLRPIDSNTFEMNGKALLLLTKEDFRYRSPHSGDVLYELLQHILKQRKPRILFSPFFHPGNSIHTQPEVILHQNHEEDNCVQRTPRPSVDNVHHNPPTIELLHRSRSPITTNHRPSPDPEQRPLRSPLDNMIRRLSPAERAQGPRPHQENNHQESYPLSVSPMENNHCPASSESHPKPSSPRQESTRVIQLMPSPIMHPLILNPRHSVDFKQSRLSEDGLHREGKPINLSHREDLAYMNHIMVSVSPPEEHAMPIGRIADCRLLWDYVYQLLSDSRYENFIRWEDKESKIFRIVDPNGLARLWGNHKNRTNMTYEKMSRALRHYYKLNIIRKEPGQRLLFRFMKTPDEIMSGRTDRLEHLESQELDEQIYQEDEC
Sequence of HSF1 (Q00613 whole entry): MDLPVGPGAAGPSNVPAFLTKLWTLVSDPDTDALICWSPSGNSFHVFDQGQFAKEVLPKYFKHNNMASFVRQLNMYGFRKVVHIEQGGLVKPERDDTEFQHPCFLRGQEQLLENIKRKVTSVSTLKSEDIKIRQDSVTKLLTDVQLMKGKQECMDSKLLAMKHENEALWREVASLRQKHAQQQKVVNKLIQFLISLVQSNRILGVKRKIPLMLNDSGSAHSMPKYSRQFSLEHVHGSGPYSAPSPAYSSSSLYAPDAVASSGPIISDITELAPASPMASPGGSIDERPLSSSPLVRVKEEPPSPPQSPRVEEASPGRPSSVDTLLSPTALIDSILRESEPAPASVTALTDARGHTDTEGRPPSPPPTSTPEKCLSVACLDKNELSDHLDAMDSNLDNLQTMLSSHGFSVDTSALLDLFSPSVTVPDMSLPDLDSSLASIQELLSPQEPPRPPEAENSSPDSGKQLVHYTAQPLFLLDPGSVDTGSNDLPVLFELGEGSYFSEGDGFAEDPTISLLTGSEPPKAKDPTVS
Sequence of CRX (O43186 whole entry): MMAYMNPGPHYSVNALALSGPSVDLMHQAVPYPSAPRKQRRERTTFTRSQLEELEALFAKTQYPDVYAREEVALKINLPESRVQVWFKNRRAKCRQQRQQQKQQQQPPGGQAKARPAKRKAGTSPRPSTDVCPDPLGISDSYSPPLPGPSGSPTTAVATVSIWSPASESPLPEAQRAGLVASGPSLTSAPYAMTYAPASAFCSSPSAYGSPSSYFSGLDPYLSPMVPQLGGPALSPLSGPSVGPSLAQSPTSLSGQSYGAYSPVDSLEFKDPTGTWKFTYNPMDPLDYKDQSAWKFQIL
Sequence of ETV1 (P50549 whole entry): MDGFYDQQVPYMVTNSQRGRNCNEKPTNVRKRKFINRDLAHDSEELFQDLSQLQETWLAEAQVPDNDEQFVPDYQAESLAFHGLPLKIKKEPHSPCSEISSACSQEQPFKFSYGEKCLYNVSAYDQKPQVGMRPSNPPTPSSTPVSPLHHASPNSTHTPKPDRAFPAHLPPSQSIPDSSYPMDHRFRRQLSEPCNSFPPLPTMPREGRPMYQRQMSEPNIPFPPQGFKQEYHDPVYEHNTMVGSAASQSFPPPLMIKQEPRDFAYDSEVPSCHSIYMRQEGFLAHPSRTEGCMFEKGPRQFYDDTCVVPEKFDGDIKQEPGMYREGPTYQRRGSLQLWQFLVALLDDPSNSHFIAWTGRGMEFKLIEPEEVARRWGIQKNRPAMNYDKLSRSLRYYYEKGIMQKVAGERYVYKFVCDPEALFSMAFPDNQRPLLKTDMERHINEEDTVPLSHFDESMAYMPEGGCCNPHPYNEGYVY

Consider TTATGT, for which the binding signal was 1.15 fold enrichment (6-mer frequency, TF over GST control) in the assay with FEV; 1.38 fold enrichment (6-mer frequency, TF over GST control) with ETV5; 1.63 fold enrichment (6-mer frequency, TF over GST control) with HSF1; 1.17 fold enrichment (6-mer frequency, TF over GST control) with SPIC; 1.38 fold enrichment (6-mer frequency, TF over GST control) in the assay with ELF4; 1.38 fold enrichment (6-mer frequency, TF over GST control) with ELK4. Besides, the binding signal with ETV2 was 1.13 fold enrichment (6-mer frequency, TF over GST control); with ELF3, 1.41 fold enrichment (6-mer frequency, TF over GST control); with CRX, 2.24 fold enrichment (6-mer frequency, TF over GST control); with ETV1, 1.29 fold enrichment (6-mer frequency, TF over GST control); with ERF, 1.29 fold enrichment (6-mer frequency, TF over GST control); with ETV3L, 1.26 fold enrichment (6-mer frequency, TF over GST control). The binding signal was 1.3 fold enrichment (6-mer frequency, TF over GST control) in the assay with ETS2; 1.36 fold enrichment (6-mer frequency, TF over GST control) with SPDEF; 1.3 fold enrichment (6-mer frequency, TF over GST control) in the assay with ETV7; 1.23 fold enrichment (6-mer frequency, TF over GST control) with ELF5; 1.34 fold enrichment (6-mer frequency, TF over GST control) with ETV3; 1.43 fold enrichment (6-mer frequency, TF over GST control) with ETV6.

Source of the values: paper PMC7862700, “An all-to-all approach to the identification of sequence-specific readers for epigenetic DNA modifications on cytosine”.
